Results on five molecules are retold here after PubChem BioAssay.

Activity calls are given as the source filed them.

Test [1] is described as follows: binders of probe aFSTL3 on microarray, primary screen, stem cell growth factor project, biochemical, small-molecule microarray, fluorescence 635/667 (AID 1064).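 Also: measures binding of the biotinylated anti-FSTL3 antibody to printed compounds.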 The conditions noted are these: higher = more signal.
The nature of test [2]: binders from COS7 lysate, DM2A8 probe, primary screen, torsin A project, cell lysate, small-molecule microarray, fluorescence 635/667 (AID 1065). The conditions noted are these: higher = more signal, COS7 lysate expressing mutant human TOR1A.
The nature of test [3]: binders of probe aFGF2 on microarray, primary screen, stem cell growth factor project, biochemical, small-molecule microarray, fluorescence 635/667 (AID 1067).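 Also: measures binding of biotinylated aFGF2 protein to printed compounds on slides; z-score merges feature fluorescence and signal-to-noise across triplicate slides.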 The note with it: higher = more signal.
Test [4] is described as follows: binders of probe aFGF10 on microarray, primary screen, stem cell growth factor project, biochemical, small-molecule microarray, fluorescence 635/667 (AID 1071).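 Also: score merges 667 nm spot intensity and signal to noise from triplicate slides.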 The note with it: higher = more signal.
The target of test [5] is Neurogenic locus notch homolog protein 2 (Homo sapiens) (UniProt Q04721). Put plainly: Notch2 binders on small-molecule microarrays, primary screen, biochemical, small-molecule microarray, 635 nm fluorescence, stem cell growth factors (AID 1073). The note with it: Notch2 binding, higher = more signal.
Test [6] has as its target Pro-neuregulin-1, membrane-bound isoform (Homo sapiens) (UniProt Q02297). Put plainly: NRG1 binders on small-molecule microarrays, primary screen, psychiatric disease protein project, biochemical, small-molecule microarray, fluorescence 635/667 (AID 1075).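 Also: score combines 667 nm spot fluorescence with signal to noise.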 The note with it: NRG1 binding, 635 nm fluorescence, higher = more signal.
The subject of test [7] is Neuregulin-1 EGF-like domain. Put plainly: binders of neuregulin-1 EGF-like domain, primary screen, biochemical, small-molecule microarray, 635 nm fluorescence (AID 1081).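 Also: binding of the protein to compounds printed on small-molecule microarray slides.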 The note with it: small-molecule microarray binding, higher = more signal.
Test [8] is described as follows: FRG1 promoter luciferase signal modulators, primary screen, FRG1 inhibition for FSHD, cell-based, C2C12 myotubes, firefly/Renilla luciferase, luminescence (AID 1084). The conditions noted are these: higher = more signal, called active from +8 up or from −8 down.
Test [9] in a line: binders of probe aFST on microarray, primary screen, stem cell growth factor project, biochemical, small-molecule microarray, fluorescence 635/667 (AID 1086).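 Also: score merges 667 nm fluorescence with signal-to-noise of each printed compound spot.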 The conditions noted are these: higher = more signal.
Test [10] is described as follows: binders of probe aHhip on microarray, primary screen, stem cell growth factor project, biochemical, small-molecule microarray, fluorescence 635/667 (AID 1087).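 Also: score merges spot fluorescence at 667nm with spot signal to noise ratio.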 The conditions noted are these: higher = more signal.
In test [11] the test system is PRMT1 (protein arginine N-methyltransferase 1). Put plainly: PRMT1 binders on small-molecule microarrays, primary screen, biochemical, small-molecule microarray, 635 nm fluorescence (AID 1088).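 Also: binding of Prmt1 protein to compounds spotted on small-molecule microarray slides.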 The note with it: small-molecule microarray binding, higher = more signal.
Test [12] can be described thus: yeast growth modulation, basal conditions, primary screen, YJM789 clinical isolate, OD600, 24 h (AID 1089).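 Also: growth of clinical yeast isolate S. cerevisiae YJM 789 seeded 1000 cells per well; test concentration not given here.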 The note with it: S. cerevisiae YJM789 growth, higher = more signal, called active from +8 up or from −8 down.
Test [13] in a line: fission yeast growth modulation, primary screen, strain 972, OD600, 24 h, no modulator (AID 1090).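 Also: basal condition with compound alone and no growth modifier present; test concentration not given here.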 The note with it: S. pombe 972 growth, higher = more signal, called active from +8 up or from −8 down.
Test [14] in a line: S. cerevisiae growth modulation with rapamycin, primary screen, strain BY4716, OD600, 96 h (AID 1091). Also: test concentration not given here. The conditions noted are these: higher = more signal, called active from +8 up or from −8 down.
Test [15] concerns the target Torsin-1A-interacting protein 2 (Homo sapiens) (UniProt Q8NFQ8). The test can be described thus: LULL1 binders on small-molecule microarray, primary screen, cell lysate, human LULL1 lysate, 635/667 nm fluorescence (AID 1092).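 Also: probe is lysate of COS7 cells overexpressing human LULL1; score merges per-feature 667 nm fluorescence with signal-to-noise.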 The note with it: hLULL1 lysate binding, 635 nm fluorescence, higher = more signal.
A short description of test [16]: E. coli growth modulation, two-sided OD650, primary screen, E. coli filamentation project, strain DRC41, 24 h (AID 1093).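 Also: MC1000 strain lacking acrAB efflux and sulA so SOS filamentation is blocked; test concentration not given here.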 The note with it: OD650, 24 h, higher = more signal, called active from +8 up or from −8 down.
Test [17] can be described thus: small-molecule microarray binders of probe aLefty2, primary screen, biochemical, biotinylated probe, 635/667 nm fluorescence (AID 1094).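 Also: score merges spot fluorescence near 667 nm with spot signal-to-noise ratio.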 The note with it: higher = more signal.
Test [18] concerns Noggin (protein binding on small-molecule microarray). The test can be described thus: Noggin binders on small-molecule microarray, primary screen, biochemical, 635/667 nm fluorescence (AID 1095).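 Also: score merges 667 nm feature fluorescence with signal to noise over triplicate slides.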 The conditions noted are these: 635 nm fluorescence, higher = more signal.
In test [19] the target is Neurogenic locus notch homolog protein 3 (Homo sapiens) (UniProt Q9UM47). The test can be described thus: NOTCH3 binders on small-molecule microarray, primary screen, biochemical, 635/667 nm fluorescence (AID 1096). The note with it: NOTCH3 binding, 635 nm fluorescence, higher = more signal.
A short description of test [20]: small-molecule microarray binders of probe aEGFR, primary screen, biochemical, biotinylated probe, 635/667 nm fluorescence (AID 1097).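 Also: probe is a biotinylated anti-EGFR antibody binding compounds printed on slides; score combines fluorescence near 667 nm and signal to noise of each spot.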 The note with it: higher = more signal.

Pro-neuregulin-1, membrane-bound isoform (Homo sapiens), sequence (Q02297 whole entry, looked up, the tested form may be a part, canonical isoform): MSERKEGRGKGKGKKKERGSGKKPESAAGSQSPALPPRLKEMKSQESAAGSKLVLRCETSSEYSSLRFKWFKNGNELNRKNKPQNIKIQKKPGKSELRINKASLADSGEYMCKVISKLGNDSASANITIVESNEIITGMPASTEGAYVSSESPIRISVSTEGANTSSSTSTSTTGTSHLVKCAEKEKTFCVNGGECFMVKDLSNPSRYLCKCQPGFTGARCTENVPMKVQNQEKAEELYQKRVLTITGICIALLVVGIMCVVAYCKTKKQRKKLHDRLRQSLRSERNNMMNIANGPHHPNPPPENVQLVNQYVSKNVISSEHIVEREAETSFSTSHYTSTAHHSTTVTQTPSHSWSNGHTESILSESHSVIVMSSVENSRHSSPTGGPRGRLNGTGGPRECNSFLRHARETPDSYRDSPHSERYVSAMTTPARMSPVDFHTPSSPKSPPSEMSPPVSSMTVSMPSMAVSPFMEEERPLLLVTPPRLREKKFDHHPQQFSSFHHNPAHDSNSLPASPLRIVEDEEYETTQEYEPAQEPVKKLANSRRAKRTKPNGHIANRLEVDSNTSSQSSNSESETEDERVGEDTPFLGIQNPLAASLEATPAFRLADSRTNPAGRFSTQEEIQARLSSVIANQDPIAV
Neurogenic locus notch homolog protein 2 (Homo sapiens), sequence (Q04721 whole entry, looked up, canonical isoform): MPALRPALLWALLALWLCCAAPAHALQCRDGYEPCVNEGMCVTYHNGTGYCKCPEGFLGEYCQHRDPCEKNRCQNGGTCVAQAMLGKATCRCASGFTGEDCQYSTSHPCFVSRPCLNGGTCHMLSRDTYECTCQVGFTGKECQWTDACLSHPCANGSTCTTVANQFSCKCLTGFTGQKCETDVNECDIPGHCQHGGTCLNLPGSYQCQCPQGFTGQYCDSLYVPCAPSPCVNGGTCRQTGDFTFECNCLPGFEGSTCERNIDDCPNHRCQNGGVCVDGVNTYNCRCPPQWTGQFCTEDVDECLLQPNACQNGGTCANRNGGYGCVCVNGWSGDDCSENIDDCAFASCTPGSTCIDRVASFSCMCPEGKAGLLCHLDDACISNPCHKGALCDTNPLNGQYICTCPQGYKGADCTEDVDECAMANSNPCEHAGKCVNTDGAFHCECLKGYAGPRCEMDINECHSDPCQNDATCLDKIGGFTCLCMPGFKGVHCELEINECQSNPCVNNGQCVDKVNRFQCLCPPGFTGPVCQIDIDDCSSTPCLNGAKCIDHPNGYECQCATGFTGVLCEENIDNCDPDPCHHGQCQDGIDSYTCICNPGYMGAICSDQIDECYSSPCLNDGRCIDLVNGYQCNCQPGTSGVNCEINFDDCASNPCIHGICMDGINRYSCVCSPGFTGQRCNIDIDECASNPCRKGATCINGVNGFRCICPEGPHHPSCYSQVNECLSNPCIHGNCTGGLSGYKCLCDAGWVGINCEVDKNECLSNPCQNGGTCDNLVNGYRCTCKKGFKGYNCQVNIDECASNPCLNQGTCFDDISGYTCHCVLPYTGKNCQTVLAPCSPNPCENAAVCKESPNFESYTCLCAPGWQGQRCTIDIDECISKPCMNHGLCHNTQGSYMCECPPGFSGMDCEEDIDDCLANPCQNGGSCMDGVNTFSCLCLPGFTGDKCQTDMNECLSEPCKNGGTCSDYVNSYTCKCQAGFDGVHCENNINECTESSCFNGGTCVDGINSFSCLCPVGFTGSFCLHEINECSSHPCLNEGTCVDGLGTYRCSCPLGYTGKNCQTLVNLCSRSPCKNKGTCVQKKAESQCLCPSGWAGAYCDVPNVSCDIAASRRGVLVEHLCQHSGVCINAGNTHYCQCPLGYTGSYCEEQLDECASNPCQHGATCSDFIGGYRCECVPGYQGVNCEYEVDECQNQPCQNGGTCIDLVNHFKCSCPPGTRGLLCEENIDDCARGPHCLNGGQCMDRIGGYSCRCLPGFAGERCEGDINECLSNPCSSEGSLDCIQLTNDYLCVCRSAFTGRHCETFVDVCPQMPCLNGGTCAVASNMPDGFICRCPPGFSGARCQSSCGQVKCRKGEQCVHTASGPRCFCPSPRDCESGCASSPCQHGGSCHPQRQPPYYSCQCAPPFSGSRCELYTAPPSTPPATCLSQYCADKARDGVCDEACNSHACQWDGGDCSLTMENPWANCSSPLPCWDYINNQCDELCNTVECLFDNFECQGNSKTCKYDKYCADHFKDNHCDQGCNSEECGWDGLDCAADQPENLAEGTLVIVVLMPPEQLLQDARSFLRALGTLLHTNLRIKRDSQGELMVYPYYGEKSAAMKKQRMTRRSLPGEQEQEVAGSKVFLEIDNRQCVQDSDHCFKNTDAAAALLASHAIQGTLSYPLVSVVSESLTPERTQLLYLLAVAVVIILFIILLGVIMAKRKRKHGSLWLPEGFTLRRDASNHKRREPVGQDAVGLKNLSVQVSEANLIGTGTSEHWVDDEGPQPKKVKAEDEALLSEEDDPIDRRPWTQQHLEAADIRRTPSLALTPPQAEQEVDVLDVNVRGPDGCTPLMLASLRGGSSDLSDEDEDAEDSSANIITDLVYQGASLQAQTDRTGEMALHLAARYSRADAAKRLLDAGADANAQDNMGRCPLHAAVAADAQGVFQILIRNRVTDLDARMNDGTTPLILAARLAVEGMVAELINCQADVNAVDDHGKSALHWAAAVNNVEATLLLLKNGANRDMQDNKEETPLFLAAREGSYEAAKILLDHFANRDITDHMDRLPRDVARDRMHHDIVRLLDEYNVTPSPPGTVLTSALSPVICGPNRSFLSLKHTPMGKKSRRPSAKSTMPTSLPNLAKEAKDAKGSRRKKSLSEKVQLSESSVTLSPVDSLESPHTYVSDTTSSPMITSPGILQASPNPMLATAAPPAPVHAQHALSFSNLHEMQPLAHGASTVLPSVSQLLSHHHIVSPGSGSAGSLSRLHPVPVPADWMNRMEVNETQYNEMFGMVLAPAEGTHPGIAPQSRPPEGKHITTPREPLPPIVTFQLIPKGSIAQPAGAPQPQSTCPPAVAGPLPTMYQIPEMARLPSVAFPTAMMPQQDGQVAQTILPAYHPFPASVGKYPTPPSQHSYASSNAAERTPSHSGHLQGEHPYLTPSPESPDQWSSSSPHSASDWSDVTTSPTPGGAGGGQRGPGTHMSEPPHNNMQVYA
Torsin-1A-interacting protein 2 (Homo sapiens), sequence (Q8NFQ8 whole entry, looked up): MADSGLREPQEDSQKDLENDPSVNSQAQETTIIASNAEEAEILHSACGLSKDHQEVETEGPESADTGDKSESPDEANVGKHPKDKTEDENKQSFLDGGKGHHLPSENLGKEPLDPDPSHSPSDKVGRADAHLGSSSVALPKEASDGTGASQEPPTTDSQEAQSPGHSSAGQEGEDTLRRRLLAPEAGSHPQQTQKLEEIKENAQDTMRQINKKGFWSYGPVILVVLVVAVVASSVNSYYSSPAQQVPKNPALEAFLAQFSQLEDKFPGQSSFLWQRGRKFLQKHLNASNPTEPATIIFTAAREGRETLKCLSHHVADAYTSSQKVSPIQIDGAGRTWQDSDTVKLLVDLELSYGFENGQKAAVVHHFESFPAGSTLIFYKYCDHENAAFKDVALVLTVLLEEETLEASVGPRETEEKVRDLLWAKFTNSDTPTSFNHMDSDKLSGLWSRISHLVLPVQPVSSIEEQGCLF

With `CC(C)N1C(=O)C[C@@](C(=O)NC2CC2)(c2ccc([N+](=O)[O-])cc2)[C@H]1c1ccc(CO)cc1`, the composite z-score in [1] is 0.632; in [2], 0.387; in test [3], -0.111; in test [4], 0.173; in test [5], -0.551; in test [6] it was 1.75. For the same molecule, the composite z-score in test [7] is 1.35; in test [9], -0.551; in [10], -0.0994; in [11], 0.978; in test [15], 3.25; in [17], 0.0702. The composite z-score is -1.15 in [18], -0.46 in test [19] and -0.281 in test [20]. In addition, the z-score in test [8] was 0.74 (inactive); in test [12], -0.195 (inactive); in test [13] it was -1.08 (inactive); in [14], 0.601 (inactive); in test [16], 0.718 (inactive).
As for `COc1cc(C(O)C2C=CC3C(=O)N(C)C(=O)C3N2Nc2ccccc2)cc(OC)c1OC` (stereo not given), the composite z-score in [1] was determined as 1.3; in [2], 0.723; in test [3], 0.341; in [4], 0.602; in test [5], 1.25; in test [6] it was 1.83. The composite z-score in test [7] was found to be 1.35; in test [9], 1.53; in [10] it was 0.592; in test [11], 1.33; in test [15] it was 3.62; in test [17] it was 0.581. Moreover, the figures for the composite z-score in [18], in test [19] and in [20] were -0.339, 1.11 and 0.197, respectively. In addition, the z-score in test [8] is -0.818 (inactive); in test [12] it was 0.0446 (inactive); in test [13], -0.549 (inactive); in test [14], -0.299 (inactive); in test [16], 0.238 (inactive).
Regarding `COC(=O)[C@@H]1N=C(c2ccc(OCCCO)cc2)O[C@@H]1C`, the composite z-score in test [1] was 0.0684; in test [2] it was 0.331; in test [3] it was -0.0627; in test [4] it was 0.509; in test [5], 0.108; in test [6] it was -0.519. The composite z-score in test [7] was 0.155; in test [9] it was 0.195; in [10], 0.0139; in [11] it was 1.28; in test [15] it was -0.0276; in test [17] it was 0.0539. Besides, the composite z-score in [18] was 0.0641; in [19] it was 0.0599; in test [20] it was -0.0465. For the same molecule, the z-score in test [8] was 5.05 (inactive); in test [12], 0.464 (inactive); in [13] it was -0.0679 (inactive); in test [14], -0.184 (inactive); in [16] it was 0.98 (inactive).
Turning to `CC#CCO[Si](C#Cc1ccccc1)(C(C)C)C(C)C`, the composite z-score in [1] was 0.393; in [2] it was -0.688; in test [3], -0.187; in test [4], -0.279; in test [5], 1.34; in [6], -0.878. Further, the composite z-score in test [7] was -0.665; in test [9], -0.217; in [10], -0.134; in test [11], -0.877; in test [15], -0.669; in test [17], -0.135. In addition, the figures for the composite z-score in test [18], in test [19] and in test [20] were 0.709, 0.231 and -0.203, respectively. In addition, the z-score was 0.289 (inactive) in [8]; -1.72 (inactive) in [12]; -19.5 (active) in test [13]; -1.86 (inactive) in test [14]; -0.304 (inactive) in test [16].
`Cc1ccc(S[C@]2(C(=O)O)CC(=O)N(C3CCCCC3)[C@@H]2c2ccc(CO)cc2I)cc1`: the composite z-score in test [1] is -0.0155; in [2], 0.165; in test [3], -0.0986; in test [4] it was 0.52; in [5] it was 0.762; in test [6], 1.43. Further, the composite z-score is 1.2 in test [7]; 1.23 in test [9]; -0.0898 in [10]; 1.5 in test [11]; 3.35 in test [15]; 0.274 in test [17]. The composite z-score in test [18] is -0.0104; in test [19], 0.754; in [20] it was -0.0369. The z-score in test [8] is -0.163 (inactive); in test [12], -0.693 (inactive); in [13], -0.472 (inactive); in [14], 0.253 (inactive); in test [16] it was 0.843 (inactive).
